High-throughput results deposited in PubChem BioAssay by National Center for Advancing Translational Sciences (NCATS).
Pf growth 48h = inhibits P. falciparum growth in the first generation, 48 h. P. falciparum luciferase growth in erythrocytes, 48 h. 310,000 compounds, 5.9% hits. Potency, µM (titrated, usually from 28.7 µM), usual class: inhibitors
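Read-out is firefly luciferase luminescence from an integrated reporter in P. falciparum, so falling signal marks reduced parasite growth. Infected erythrocytes were at 2% hematocrit and 0.1% parasitemia (final) in Albumax-supplemented RPMI 1640.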
Sm TGR inh = S. mansoni TGR enzyme inhibition. Q962Y6. purified TGR, DTNB reduction, TNB absorbance 405 nm. Potency, µM (titrated, usually from 114 µM), usual class: inhibitors. 360,000 compounds, 3% hits. AID 485364; note: nearly all actives have a fitted effect of over 60% in size
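TGR 20 nM + NADPH 100 uM (dispensed conc.), cpd preinc 15 min RT; start with NADPH (500 uM addition) then DTNB (15 mM addition). Kinetic TNB absorbance, 405 nm filter. Four-parameter Hill fit across titration.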
HCV inhibitor = blocks hepatitis C virus; Huh7.5.1 HCVcc-Cre infection, luciferase reporter, 44 h; Potency, µM (highest dose often 41.8 µM), actives largely listed as inhibitors; 340,000 compounds, 3.4% hits; AID 651820
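A cell-based infection assay in which seeded cells (1,000 per well) receive test compound after 4 h, are inoculated with HCVcc-Cre at approximately 0.5 moi, and are incubated 44 h before luminescence detection.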
Pf growth 96h = inhibits malaria parasite growth, 96 h. P. falciparum luciferase reporter growth, 96 h. Potency, µM (highest dose often 28.7 µM), hits mostly inhibitors. 320,000 compounds, 6.9% hits. AID 504834
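P. falciparum expressing integrated firefly luciferase, in erythrocytes at 2% hematocrit, 0.05% parasitemia, incubated with compounds 96 h at 37 C, 5% CO2. Growth inhibition read as loss of luminescence; two-generation exposure targets delayed-death apicoplast inhibitors.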
SARS PLP yeast = SARS-CoV PLP inhibition in yeast | S. cerevisiae expressing SARS-CoV PLpro, growth rescue | Potency, µM (top dose mostly 32.9 µM), actives largely listed as activators | 330,000 compounds, 0.19% hits; calls by dose curve; note: nearly all actives have a fitted effect of over 55% in size
HCMV inh = human cytomegalovirus inhibition; HFF cells, HCMV-luciferase reporter, 72 h; stronger effect = lower value; activity change, negative = inhibition, % at 57.5 µM; 410,000 compounds, 4.5% hits; in the data active = activity change below about -60%; inconclusive = no clear call, values can overlap the other calls; inactive = above about -39%
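HFF cells seeded 16 h at 37C, treated with compounds, infected with luciferase-reporter HCMV at MOI 1 PFU/cell; luciferase read at 72 h post infection, normalized to buffer-only and Salinomycin controls.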
Numbers stand for hits; – = inactive; ? = inconclusive; · = no result shown; ! = not confirmed by another sample; [ ] = dose if it differs, or a comment. Rows were chosen to be rich in hits. Some 15% of all compounds tested hit in one or more screens of this group. Unless noted, calls come from the whole dose curve; as a rule, active = well fitted curve in the direction sought with a large enough effect; inconclusive = small, poorly fitted or top-dose-only effect, or another doubt; inactive = no such curve, though single readings can be large; an effect the other way counts as inactive or inconclusive.

SMILES	Pf growth 48h	Sm TGR inh	HCV inhibitor	Pf growth 96h	SARS PLP yeast	HCMV inh
CCOC(=O)c1ccc(Nc2cc(C)nc(-c3ccccc3O)n2)cc1	?	–	?	–	–	?
Cc1cc([N+](=O)[O-])cc2c1NC(=O)C2(O)N1CCCCCC1 (centres undefined)	–	–	–	10µM	–	–
CN(C)c1ccc(CNS(=O)(=O)c2csc(C(N)=O)c2)cc1	–	–	–	–	–	–
COc1ccc(OC)c(CNC(=O)Cc2c(C(=O)O)[nH]c3ccccc23)c1	–	–	–	9.3µM	–	–
O=Cc1ccc(OCCOc2ccc([N+](=O)[O-])cc2)cc1	–	–	–	–	–	–
Oc1ccccc1/C=N/NC(=S)NC1CC2CCC1C2 (centres undefined)	3.7µM	–	?	1.31µM	–	?
COc1ccccc1C(=O)NC(=S)Nc1ccccc1N1CCCC1	–	?	·	3.7µM	–	?
COc1cc(OC)c(OC)cc1/C=C1\CCC/C(=C\c2cc(OC)c(OC)cc2OC)C1=O	?	–	–	–	–	-90
CC(=O)c1c(C)[nH]c(C(=O)OCC(=O)Nc2cc(S(=O)(=O)N3CCCC3)ccc2Cl)c1C	–	–	1.4µM	–	–	?
COc1ccccc1OCCC(=O)OCC(=O)c1[nH]c(C)c(C(C)=O)c1C	–	–	–	–	–	–
Cc1ccc(NS(=O)(=O)c2csc(C(N)=O)c2)c(C)c1	7.4µM	–	–	4.1µM	–	–
O=C(Nc1ccc(OC(F)F)c(Cl)c1)C(c1ccccc1)c1ccccc1	?	–	?	?	–	–
O=C(C1=C[C@@H](c2ccccc2)C[C@@H](OCc2ccc(CO)cc2)O1)N1CCOCC1	–	45µM	–	–	–	–
O=C(/C=C/c1ccc2ccccc2n1)N1CCN(S(=O)(=O)c2ccc(F)cc2)CC1	?	–	–	10µM	–	-80
COc1ccc(C2(c3ccc(OC)cc3)NC(=O)N(CC(=O)N(C)c3ccccc3)C2=O)cc1	–	–	–	–	·	–
Cc1ccccc1-n1ncc2c([N+](=O)[O-])cc([N+](=O)[O-])cc21	9.3µM	–	7.9µM	?	–	–
CCCCn1c(O)c(C=NC2CCCCC2N)c(=O)[nH]c1=O (centres undefined)	–	–	–	·	–	–
CC(=O)c1sc(N/N=C\c2c(O)ccc3ccccc23)nc1C	·	·	?	·	·	-75
Cc1ccc(OCc2cc(=O)n3c4c(sc3n2)CCCC4)cc1C	·	–	·	·	·	–
COC(=O)Cn1c(=NC(=O)c2ccc(Cl)s2)sc2cc(C)ccc21	–	–	–	–	–	–
c1ccc(C2Nc3ccccc3Oc3ccccc32)cc1 (centres undefined)	10µM	–	?	5.2µM	–	–
COc1ccc(-c2c(C)nn3c(-c4ccccc4)cc(-c4ccccc4)nc23)cc1	·	–	·	·	·	–
Cc1ccc(/C=C/C(=O)NC2CCCCCCC2)o1	–	2.51µM	–	–	–	–
CSc1ccc(CNC(=O)Cn2c(-c3cccs3)cc3cc(F)ccc32)cc1	·	–	·	·	·	–
COc1ccc(NS(=O)(=O)c2ccc3oc(=O)c4[nH]c(=O)c(=O)n(C)c4c3c2)cc1	–	50µM	–	–	–	–
SMILES	Pf growth 48h	Sm TGR inh	HCV inhibitor	Pf growth 96h	SARS PLP yeast	HCMV inh
O=C(C1=C[C@@H](c2ccc(Br)cc2)C[C@@H](OCCCCO)O1)N1CCOCC1	–	?	–	–	–	–
CCOC(=O)N1CCN(CC(=O)Nc2cc(OCC)ccc2OCC)CC1	?	–	–	·	–	–
Cc1cc(C)c(N=C2CCCN2Cc2ccccc2)c(C#N)c1	?	–	?	–	–	–
O=C(NCC1CCCN(Cc2cccc(F)c2)C1)c1cccc2ccccc12 (centres undefined)	–	–	–	?	–	–
CCOc1ccccc1CNC(=O)CC(C)n1ccc(C)n1 (centres undefined)	·	–	·	·	·	–
COc1ccc(/C=C2\CCC/C(=C\c3ccc(OC)c(OC)c3OC)C2=O)c(OC)c1OC	?	–	?	–	–	–
CC1CCc2cc(F)ccc2N1S(=O)(=O)c1ccc(F)cc1 (centres undefined)	–	–	–	?	8.9µM	–
CCCCN(C)C(=O)c1ccc(Nc2nc(C(N)CCc3ccccc3)cs2)nc1 (centres undefined)	·	·	·	·	·	–
CC(=O)N1CCOc2ccc(S(=O)(=O)N3CCC(C(=O)NCc4ccc(C)cc4)CC3)cc21	–	–	–	–	–	–
N=c1c(C(=O)NC2CCCC2)cc2c(=O)n3ccccc3nc2n1Cc1ccccc1	?	–	?	?	–	–
CCOC(=O)CSc1nnc(-c2ccccc2NC(=O)c2ccccc2)o1	–	–	–	–[5.75 µM]	–	–
O=C(Cc1n[nH]c(=O)c2ccccc12)OCc1c(Cl)cccc1Cl	–	–	–	–	–	-67.6
COc1cc(C2c3cc4c(cc3CC3COC(=O)N32)OCO4)cc(OC)c1OC (centres undefined)	·	·	–	·	·	-88
CC(C)(C)NC(=O)CN(Cc1ccc2c(c1)OCO2)C(=O)CNS(=O)(=O)c1ccccc1	–	–	–	?	–	–
COC(=O)C1=C(C)N(Cc2ccc(C(F)(F)F)cc2)C(=NCc2ccccc2)NC1c1cccc(C(F)(F)F)c1 (centres undefined)	·	·	·	·	·	-101
O=CN1CCN(C(C(=O)NC2CCCCC2)c2cc3c(cc2[N+](=O)[O-])OCO3)CC1 (centres undefined)	–	–	–	–[1.15 µM]	–	–
CCN1C(=NCCc2c[nH]c3ccccc23)N[C@@H](c2ccccc2)C(C(=O)OC)=C1C	13µM	–	·	–	–	·
O=C1c2ccccc2C(=O)C1c1ccc(Br)cc1	?	–	–	15.1µM	–	–
COc1cc(NC(=O)Cn2c(=O)n(Cc3ccccc3Cl)c(=O)c3cc(OC)c(OC)cc32)cc(OC)c1	·	–	·	·	·	–
COc1cccc(NC(=O)N(Cc2cn(C)c3ccccc23)C2CCCCC2)c1	·	?	·	·	·	-104
OC(CSc1ccccc1)CN1CCN(c2ccccc2)CC1 (centres undefined)	·	·	–	·	·	-102
CN(C)CCCN1c2ccccc2Sc2ccc(Cl)cc21	10µM	–	?	?	–	-66!
Cc1ccccc1CN1C(=O)CS/C1=N/N=C/c1ccco1	?	11.2µM	?	?	–	–
CNS(=O)(=O)c1ccc2c3c(cccc13)C(=O)N2	–	–	–	–	–	–
O=C1CC(Cc2ccc(Br)cc2)C(=O)N1c1ccccc1 (centres undefined)	–	–	–	?	–	–
CCOC(=O)Cc1ccc(NC(=O)c2ccc(C(C)(C)C)cc2)cc1	4.1µM	–	7.1µM	·	–	-88
COc1ccc(N(C(=O)c2ccc(C(C)(C)C)cc2)S(=O)(=O)c2ccc(Cl)cc2)cc1	·	–	·	·	·	–
CN(C(=O)c1cccc(NC(=O)Cc2ccc(NC(=O)C3CCCN(S(=O)(=O)c4cccc([N+](=O)[O-])c4)C3)cc2)c1)C1CCCCC1 (centres undefined)	·	·	?	·	·	–
COC(=O)c1ccc(NC(=O)CNc2ccccc2)cc1	–	–	–	–	–	–
